Data from the supplement of paper PMC11732987, “Enantioselective OTUD7B fragment discovery through chemoproteomics screening and high-throughput optimisation” (Communications Chemistry, 2025).

Tests used:
Test in all cases: log2 ratio of Biotin-Ahx-Ub-VS probe labelling (fragment/DMSO); higher = less target engagement (more negative = stronger competition), active = hit call of the paper (q ≤ 0.05, log2 ratio ≤ -1)
Settings in all cases: compound concentration: 200 uM; treatment time: 3 h
[1] = molecular target: USP34 (UniProt Q70CQ2)
Outline: (§1)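 Average log2 ratios of fragment over vehicle were obtained by unpaired t-test from global-median-normalised Spectronaut label-free quantities. Proteins with ≥2 unique peptides were included. HEK293T lysate (495 µg per sample) was treated in triplicate with fragment at 200 µM or vehicle for 3 h, then with Biotin-Ahx-Ub-VS at 0.5 µM final for 1 h, and labelled DUBs were NeutrAvidin-enriched and run by diaPASEF LC-MS/MS.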

[2] = molecular target: T1, USP36 (UniProt Q9P275)
T1 sequence (whole entry): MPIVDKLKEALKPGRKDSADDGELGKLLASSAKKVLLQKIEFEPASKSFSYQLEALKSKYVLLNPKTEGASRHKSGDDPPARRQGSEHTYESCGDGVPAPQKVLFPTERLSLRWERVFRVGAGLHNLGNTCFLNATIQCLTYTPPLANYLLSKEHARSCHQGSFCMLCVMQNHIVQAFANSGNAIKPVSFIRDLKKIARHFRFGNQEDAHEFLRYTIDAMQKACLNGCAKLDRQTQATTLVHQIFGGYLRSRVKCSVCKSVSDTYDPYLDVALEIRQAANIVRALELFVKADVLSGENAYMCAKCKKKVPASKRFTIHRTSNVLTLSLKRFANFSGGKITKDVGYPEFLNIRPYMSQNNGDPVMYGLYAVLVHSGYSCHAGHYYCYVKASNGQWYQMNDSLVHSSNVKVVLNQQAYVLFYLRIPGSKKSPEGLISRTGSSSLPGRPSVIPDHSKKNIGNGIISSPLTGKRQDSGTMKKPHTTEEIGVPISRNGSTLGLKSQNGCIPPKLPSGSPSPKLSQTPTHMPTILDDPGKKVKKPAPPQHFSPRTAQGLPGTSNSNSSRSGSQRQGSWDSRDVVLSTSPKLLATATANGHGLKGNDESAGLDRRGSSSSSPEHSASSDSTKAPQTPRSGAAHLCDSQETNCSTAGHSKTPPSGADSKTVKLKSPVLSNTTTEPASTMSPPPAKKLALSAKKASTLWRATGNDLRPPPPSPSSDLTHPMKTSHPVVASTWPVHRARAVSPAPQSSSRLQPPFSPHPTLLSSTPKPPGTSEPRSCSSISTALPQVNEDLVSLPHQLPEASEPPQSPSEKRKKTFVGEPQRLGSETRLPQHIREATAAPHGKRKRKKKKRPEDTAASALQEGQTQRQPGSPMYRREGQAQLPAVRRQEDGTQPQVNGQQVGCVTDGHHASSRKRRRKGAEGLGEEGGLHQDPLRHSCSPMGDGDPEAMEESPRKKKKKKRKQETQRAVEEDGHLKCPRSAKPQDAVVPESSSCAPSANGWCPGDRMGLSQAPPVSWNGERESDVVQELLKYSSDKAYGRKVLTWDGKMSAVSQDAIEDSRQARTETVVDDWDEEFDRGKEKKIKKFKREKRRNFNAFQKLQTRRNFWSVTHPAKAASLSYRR
Outline: as §1

[3] = molecular target: T2, USP38 (UniProt Q8NB14)
T2 sequence (whole entry): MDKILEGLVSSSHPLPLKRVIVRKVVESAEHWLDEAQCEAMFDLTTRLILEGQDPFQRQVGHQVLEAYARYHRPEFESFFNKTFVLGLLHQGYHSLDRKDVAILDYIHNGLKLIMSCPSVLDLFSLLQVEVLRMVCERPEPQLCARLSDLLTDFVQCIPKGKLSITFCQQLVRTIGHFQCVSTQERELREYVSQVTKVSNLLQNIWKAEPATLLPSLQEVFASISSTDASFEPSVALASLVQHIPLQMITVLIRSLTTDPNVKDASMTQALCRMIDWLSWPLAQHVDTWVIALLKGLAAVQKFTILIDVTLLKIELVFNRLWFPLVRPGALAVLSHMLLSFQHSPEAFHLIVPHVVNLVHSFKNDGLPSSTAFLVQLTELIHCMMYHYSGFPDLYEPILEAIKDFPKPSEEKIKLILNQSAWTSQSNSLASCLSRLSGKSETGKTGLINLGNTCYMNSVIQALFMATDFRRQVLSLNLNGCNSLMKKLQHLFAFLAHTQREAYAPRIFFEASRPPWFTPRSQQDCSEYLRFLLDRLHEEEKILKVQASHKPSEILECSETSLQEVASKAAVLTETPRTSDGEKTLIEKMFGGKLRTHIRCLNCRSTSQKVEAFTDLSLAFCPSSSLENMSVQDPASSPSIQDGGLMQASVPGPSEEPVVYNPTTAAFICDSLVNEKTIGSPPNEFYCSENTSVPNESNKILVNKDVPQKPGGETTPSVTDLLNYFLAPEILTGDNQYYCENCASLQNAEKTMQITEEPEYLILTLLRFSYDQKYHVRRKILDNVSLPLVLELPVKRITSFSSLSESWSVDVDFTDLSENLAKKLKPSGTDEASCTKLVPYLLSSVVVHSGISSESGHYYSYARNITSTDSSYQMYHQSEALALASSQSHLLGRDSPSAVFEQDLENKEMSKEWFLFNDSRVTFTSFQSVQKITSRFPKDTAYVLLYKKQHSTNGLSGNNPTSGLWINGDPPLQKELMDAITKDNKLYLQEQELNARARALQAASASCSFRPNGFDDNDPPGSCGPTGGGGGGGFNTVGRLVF
Outline: as §1

[4] = molecular target: T3, USP39 (UniProt Q53GS9)
T3 sequence (whole entry): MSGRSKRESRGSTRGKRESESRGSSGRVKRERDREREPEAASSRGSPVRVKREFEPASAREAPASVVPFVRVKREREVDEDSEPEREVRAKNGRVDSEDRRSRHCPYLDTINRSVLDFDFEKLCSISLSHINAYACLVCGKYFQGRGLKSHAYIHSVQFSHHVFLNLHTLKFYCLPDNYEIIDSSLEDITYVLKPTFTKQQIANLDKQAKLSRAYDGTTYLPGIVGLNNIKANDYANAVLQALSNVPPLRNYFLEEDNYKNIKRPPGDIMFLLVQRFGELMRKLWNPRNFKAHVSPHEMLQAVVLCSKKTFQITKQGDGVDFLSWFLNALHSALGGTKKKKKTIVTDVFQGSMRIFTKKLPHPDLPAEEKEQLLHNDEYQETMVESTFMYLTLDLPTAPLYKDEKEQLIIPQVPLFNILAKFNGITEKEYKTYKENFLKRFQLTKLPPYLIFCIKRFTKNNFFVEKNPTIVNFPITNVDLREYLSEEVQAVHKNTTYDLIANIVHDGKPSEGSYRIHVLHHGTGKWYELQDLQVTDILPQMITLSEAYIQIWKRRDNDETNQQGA
Outline: as §1

[5] = molecular target: T4, USP4 (UniProt Q13107)
T4 sequence (whole entry): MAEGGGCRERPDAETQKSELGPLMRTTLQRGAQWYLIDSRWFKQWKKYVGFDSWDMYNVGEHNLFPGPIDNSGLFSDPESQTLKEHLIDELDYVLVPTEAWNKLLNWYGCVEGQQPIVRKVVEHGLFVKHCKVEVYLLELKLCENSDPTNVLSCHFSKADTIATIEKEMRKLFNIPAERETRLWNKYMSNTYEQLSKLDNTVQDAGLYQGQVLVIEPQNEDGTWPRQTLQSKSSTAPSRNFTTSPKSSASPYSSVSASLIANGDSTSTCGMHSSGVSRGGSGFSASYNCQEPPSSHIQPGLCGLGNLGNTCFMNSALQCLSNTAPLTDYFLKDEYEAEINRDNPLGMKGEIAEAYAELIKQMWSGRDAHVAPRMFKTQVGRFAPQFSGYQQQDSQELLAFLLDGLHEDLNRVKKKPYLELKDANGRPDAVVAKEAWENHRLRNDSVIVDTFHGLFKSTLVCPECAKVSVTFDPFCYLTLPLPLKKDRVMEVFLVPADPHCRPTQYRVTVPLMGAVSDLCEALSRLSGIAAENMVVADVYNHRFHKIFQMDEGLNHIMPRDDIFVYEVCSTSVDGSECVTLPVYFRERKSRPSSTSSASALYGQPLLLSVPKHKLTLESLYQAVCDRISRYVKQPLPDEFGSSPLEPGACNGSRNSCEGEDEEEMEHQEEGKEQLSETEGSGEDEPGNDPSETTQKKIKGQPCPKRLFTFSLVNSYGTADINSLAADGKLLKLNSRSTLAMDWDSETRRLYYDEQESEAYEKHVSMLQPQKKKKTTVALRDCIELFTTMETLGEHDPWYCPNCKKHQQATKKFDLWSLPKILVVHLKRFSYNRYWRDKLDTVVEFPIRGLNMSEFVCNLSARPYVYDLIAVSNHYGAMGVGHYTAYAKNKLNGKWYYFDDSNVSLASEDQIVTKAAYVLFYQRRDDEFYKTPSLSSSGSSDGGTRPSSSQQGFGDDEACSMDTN
Outline: as §1

Measured: log2 ratio of Biotin-Ahx-Ub-VS probe labelling

USP34, sequence (Q70CQ2 whole entry, the tested form may be a part): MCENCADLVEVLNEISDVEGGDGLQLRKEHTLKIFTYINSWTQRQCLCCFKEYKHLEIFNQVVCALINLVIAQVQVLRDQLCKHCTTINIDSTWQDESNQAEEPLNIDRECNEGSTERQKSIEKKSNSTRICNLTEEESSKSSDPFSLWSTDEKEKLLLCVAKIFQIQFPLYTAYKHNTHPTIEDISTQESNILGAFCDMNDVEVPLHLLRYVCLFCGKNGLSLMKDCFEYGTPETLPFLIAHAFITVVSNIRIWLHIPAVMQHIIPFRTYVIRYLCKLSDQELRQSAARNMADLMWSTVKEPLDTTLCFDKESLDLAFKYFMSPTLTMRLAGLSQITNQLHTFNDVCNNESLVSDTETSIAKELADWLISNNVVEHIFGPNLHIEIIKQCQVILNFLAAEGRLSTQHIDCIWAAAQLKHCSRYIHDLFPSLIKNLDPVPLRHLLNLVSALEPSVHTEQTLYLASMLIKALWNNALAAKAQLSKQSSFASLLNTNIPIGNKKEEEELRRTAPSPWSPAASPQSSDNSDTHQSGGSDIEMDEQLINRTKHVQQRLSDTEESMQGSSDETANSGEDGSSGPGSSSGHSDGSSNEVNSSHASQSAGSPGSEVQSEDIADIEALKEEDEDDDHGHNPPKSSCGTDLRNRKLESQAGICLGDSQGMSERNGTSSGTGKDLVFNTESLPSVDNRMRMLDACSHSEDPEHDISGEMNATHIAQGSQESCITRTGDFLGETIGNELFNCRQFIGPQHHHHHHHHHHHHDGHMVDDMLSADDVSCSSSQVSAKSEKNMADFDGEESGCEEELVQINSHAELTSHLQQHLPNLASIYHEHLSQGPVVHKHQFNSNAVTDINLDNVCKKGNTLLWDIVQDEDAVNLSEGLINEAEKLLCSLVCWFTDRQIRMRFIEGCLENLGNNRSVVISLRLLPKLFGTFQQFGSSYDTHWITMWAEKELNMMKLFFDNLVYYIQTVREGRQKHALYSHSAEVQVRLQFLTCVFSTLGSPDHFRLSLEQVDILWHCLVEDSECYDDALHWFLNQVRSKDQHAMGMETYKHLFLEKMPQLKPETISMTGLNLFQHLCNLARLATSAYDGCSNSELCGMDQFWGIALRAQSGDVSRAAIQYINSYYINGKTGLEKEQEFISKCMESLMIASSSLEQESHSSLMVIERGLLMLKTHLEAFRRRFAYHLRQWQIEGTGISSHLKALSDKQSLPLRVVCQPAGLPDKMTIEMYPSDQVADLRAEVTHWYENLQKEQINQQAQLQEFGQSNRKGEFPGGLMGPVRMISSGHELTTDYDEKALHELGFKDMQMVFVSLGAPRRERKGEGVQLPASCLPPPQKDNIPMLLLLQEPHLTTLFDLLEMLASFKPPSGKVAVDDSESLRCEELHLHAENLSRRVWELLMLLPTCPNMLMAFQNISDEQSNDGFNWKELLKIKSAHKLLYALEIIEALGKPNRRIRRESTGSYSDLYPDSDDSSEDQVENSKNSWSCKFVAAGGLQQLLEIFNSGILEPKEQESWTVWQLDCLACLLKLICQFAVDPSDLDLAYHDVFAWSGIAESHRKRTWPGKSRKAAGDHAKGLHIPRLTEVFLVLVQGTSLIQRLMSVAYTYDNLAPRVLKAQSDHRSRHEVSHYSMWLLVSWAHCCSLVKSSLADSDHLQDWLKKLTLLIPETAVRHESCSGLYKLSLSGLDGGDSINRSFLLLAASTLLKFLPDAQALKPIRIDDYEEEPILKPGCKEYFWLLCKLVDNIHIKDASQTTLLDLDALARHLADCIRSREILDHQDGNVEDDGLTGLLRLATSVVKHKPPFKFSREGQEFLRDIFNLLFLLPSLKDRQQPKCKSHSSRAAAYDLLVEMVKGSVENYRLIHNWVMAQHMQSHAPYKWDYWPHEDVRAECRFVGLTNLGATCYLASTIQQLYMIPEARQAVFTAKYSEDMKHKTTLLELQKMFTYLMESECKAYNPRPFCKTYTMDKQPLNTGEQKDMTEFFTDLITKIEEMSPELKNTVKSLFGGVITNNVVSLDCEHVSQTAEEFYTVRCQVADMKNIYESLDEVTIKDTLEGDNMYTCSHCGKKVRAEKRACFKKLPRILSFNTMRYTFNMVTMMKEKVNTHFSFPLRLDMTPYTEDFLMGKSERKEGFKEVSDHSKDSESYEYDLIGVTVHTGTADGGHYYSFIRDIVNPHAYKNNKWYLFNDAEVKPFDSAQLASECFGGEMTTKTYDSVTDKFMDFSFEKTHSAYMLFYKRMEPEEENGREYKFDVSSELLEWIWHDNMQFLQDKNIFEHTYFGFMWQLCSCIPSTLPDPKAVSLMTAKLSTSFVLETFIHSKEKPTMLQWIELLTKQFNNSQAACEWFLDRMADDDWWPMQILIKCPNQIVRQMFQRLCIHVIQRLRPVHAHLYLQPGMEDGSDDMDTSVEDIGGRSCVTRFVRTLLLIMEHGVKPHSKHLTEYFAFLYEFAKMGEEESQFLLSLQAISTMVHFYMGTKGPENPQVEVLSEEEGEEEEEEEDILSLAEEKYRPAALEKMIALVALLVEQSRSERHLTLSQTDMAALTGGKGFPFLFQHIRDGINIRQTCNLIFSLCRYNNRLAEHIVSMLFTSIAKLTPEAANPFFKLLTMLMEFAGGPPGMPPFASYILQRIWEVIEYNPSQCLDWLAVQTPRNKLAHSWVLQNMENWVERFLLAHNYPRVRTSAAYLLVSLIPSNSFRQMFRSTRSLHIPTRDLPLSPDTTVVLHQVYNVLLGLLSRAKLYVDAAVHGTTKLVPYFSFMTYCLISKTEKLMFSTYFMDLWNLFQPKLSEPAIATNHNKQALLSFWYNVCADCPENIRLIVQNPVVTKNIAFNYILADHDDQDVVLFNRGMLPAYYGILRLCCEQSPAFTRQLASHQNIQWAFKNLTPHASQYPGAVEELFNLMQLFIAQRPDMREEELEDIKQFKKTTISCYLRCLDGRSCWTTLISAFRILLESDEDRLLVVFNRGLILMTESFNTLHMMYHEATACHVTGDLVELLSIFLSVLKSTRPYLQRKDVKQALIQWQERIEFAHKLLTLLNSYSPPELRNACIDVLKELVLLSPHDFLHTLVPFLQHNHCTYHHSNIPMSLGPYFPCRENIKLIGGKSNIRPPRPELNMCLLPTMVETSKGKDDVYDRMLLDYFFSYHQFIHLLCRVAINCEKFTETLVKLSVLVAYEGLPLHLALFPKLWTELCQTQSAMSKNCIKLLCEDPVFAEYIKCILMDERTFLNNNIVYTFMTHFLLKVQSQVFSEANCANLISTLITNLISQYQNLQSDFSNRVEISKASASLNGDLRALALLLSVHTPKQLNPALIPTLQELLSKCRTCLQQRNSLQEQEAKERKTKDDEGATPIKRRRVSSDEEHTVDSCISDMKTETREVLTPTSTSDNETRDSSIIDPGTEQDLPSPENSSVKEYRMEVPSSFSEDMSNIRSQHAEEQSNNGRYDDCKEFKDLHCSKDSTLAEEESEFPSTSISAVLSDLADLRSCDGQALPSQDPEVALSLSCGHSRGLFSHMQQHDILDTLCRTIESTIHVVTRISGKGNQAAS

CC(C)n1nccc1NC(=O)CCl
inactive: [1] -0.109 | [2] -0.0105 | [3] -0.0818 | [4] -0.252 | [5] -0.0708
